GLS inhibitor = glutaminase GLS (human) inhibition; O94925; GLS enzymatic activity, qHTS titration; Potency, µM (top dose mostly 45.5 µM), usual class: inhibitors; hit rate 0.21% among 410,000; AID 624170
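Assay buffer: 45 mM KH2PO4 pH 8.2, 0.02% Tween-20. hKGA acts on L-glutamine (1 mM solution added); product glutamate is reported by an oxidase/peroxidase Amplex Red coupling, with fluorescence taken at baseline and 30 min.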
JMJD2A Tudor inh = blocks the human JMJD2A Tudor domain; AlphaScreen JMJD2A-Tudor / H3K4me3 peptide binding; Potency, µM (doses to about 114 µM), actives largely listed as inhibitors; hit rate 4.4% among 390,000; AID 504339; also: nearly all actives have a fitted effect of over 50% in size
HP1b binding inh = HP1-beta chromodomain-methylated histone interaction inhibition. P83916. AlphaScreen HP1-beta / biotin-H3K9me3 peptide binding. Potency, µM (highest dose often 114 µM), most hits filed as inhibitors. hit rate 0.56% among 390,000. AID 540317; also: nearly all actives have a fitted effect of over 70% in size
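Compound inhibition of the preformed complex between 50 nM HP1-beta and 50 nM biotinylated H3K9me3 peptide was read by AlphaScreen. Buffer was PBS pH 7.4 with 0.01% Tween-20. Incubations ran 30 min at room temperature, with 10 ug/mL donor/acceptor beads.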
BAZ2B block = inhibitors of human BAZ2B bromodomain; Q9UIF8; AlphaScreen BAZ2B-H3K14Ac peptide displacement; Potency, µM (doses to about 114 µM), usual class: inhibitors; hit rate 4.4% among 360,000; also: nearly all actives have a fitted effect of over 60% in size
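Complex of BAZ2B and biotin-H3K14Ac (50 nM apiece) forms over 30 min at RT, then faces library compounds up to 110 uM for another 30 min; AlphaScreen beads added, 20 min dark incubation, luminescence read.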
G9a block = G9a (human) methyltransferase inhibition. AID 504332. Q96KQ7. G9a H3K9 monomethylation, AlphaScreen, 2 h. hit rate 8.8% among 350,000. Potency, µM (top dose mostly 102 µM), actives largely listed as inhibitors; also: nearly all actives have a fitted effect of over 75% in size
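Enzyme 20 nM + cpd, 15 min RT; add b-H3K9 pep 500 nM / SAM 20 uM; 2 h RT; anti-H3K9me1 Ab 0.5 ug/mL + SA donor / anti-rabbit acceptor beads 20 ug/mL each, 10 min; AlphaScreen read.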
L3MBTL1 inh = blocks human L3MBTL1 | AlphaScreen L3MBTL1–H3K9me1 peptide binding | Potency, µM (titrated, usually from 57.1 µM), actives largely listed as inhibitors | hit rate 0.66% among 230,000 | AID 485360; also: nearly all actives have a fitted effect of over 60% in size
Target sequence (Q9Y468 whole entry, looked up): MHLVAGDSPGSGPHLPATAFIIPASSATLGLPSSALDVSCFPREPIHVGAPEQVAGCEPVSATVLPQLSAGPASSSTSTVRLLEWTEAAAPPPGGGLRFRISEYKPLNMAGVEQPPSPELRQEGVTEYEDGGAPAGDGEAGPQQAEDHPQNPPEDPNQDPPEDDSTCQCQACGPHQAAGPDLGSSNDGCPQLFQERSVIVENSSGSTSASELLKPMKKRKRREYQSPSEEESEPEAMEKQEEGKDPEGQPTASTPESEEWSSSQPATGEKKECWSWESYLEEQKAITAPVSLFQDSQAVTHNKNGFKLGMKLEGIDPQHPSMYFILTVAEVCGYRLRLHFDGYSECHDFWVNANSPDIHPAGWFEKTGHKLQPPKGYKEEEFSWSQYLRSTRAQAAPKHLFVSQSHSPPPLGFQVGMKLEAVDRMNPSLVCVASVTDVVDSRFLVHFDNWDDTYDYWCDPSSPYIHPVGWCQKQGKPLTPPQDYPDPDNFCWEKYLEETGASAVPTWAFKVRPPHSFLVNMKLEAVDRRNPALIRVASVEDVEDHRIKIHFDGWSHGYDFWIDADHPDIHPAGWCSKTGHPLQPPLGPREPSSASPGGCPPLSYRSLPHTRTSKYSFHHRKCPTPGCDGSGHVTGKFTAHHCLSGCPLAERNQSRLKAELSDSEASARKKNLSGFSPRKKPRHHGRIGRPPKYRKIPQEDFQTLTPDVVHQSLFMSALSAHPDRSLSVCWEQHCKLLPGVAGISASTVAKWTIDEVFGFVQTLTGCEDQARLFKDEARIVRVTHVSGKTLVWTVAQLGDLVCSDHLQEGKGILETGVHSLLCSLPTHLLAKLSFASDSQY
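L3MBTL1 50 nM + b-AHA-H3(1-15)K9me1 75 nM, 30 min RT; compound added, 30 min RT; streptavidin donor/Ni-chelate acceptor beads 10 ug/mL each final, 30 min RT dark; AlphaScreen read.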
Hits are given with their value; – = inactive; ? = inconclusive; · = no result shown; ! = not confirmed by another sample; [ ] = remark or other dose. Shown are actives, neighbours in structure and some others; about 10% of the full set was active somewhere. Calls follow the shape of the dose curve; as a rule, active = well fitted curve in the direction sought with a large enough effect; inconclusive = small, poorly fitted or top-dose-only effect, or another doubt; inactive = no such curve, though single readings can be large; an effect the other way counts as inactive or inconclusive.

SMILES	GLS inhibitor	JMJD2A Tudor inh	HP1b binding inh	BAZ2B block	G9a block	L3MBTL1 inh
CCC(Sc1nc(-c2ccccc2)cc(=O)[nH]1)C(=O)O (stereo not given)	–	–	–	–	–	–
C/C(=N\NC(=O)c1cc(-c2cccc([N+](=O)[O-])c2)n[nH]1)c1ccccc1O	–	14µM	–	8.9µM	–	?
CCN(C(=O)CSc1nnc2c3ccccc3n(CC)c2n1)C1CCS(=O)(=O)C1 (stereo not given)	–	–	–	–	79µM	–
CC(=O)c1ccc(NC(=O)CSc2nnc(Cc3cccn3C)n2-c2ccc(F)cc2)cc1	–	?	–	50.1µM	50.1µM	·
COc1cc(/C=C2/C(=O)ON=C2c2ccccc2)ccc1O	–	–	–	50µM	?	–
CCOc1ccc(N2CC(c3nc4ccccc4n3Cc3cccc(Cl)c3)CC2=O)cc1 (stereo not given)	–	–	–	–	?	·
CCOC(=O)c1c(/N=C/c2ccc(OC)cc2O)sc2c1CCN(C)C2	–	45µM	?	40µM	·	25µM
S=C(NCCCc1cnc[nH]1)NCCCN(Cc1ccc(Cl)c(Cl)c1)c1ccccn1	·	45µM	·	·	·	·
CCNc1nc(OC)nc(Oc2ccc(=O)[nH]n2)n1	–	–	–	–	–	·
CC[n+]1c(C)sc2cc(C)ccc21	–	–	–	–	?	–
COc1ccc(C(CCN2CCCCC2)c2c(OC)cc(OC)c3c(-c4ccccc4)cc(=O)oc23)cc1 (stereo not given)	–	?	–	–	–[12.7 µM]	·
Cc1ccc(C2=CC(c3ccccc3)n3ncnc3N2)cc1 (stereo not given)	–	–	–	·	·	·
O=C(Nc1ccc(S(=O)(=O)N2CCOCC2)cc1)c1c(F)cccc1F	–	–	–	–	35µM	·
CCCOc1ccc(C2C(=O)N(C3CCCCC3)CC(=O)N2CCc2ccccc2)cc1OC (stereo not given)	–	–	–	–	–	·
c1ccc(Nc2scc(-c3ccccc3)[n+]2Cc2ccco2)cc1	–	?	?	·	16µM	?
Cc1cnc(NC(=O)c2cccc(S(=O)(=O)N3CCOCC3)c2)s1	–	–	–	–	7.1µM	–
COc1cccc(C=Nc2cc(C(C)C)c(O)cc2C)c1O	–	56.2µM	79.4µM	·	·	·
Cc1cc(C)c(NC(=O)c2cc(CN3CCOCC3)on2)c(C)c1	–	–	–	–	–	·
Cn1c(=O)c2c(SCC(=O)Nc3ccccc3C(F)(F)F)nc(C3CCCC3)nc2n(C)c1=O	–	–	–	–	–	·
CC1CC(=O)C2=C(C1)Nc1nc3ccccc3n1C2c1cccnc1 (stereo not given)	–	–	–	–	·	–
COc1ccc(OC)c(C(=O)CSc2nc3ncccc3[nH]2)c1	–	–	–	–	50.1µM	–
COc1ccc(CC(=O)NNC(=O)c2cnccn2)cc1	–	–	–	–	7.9µM	–
CCOC(=O)c1cnn(-c2ccc(C(=O)Nc3cc(OC)c(OC)c(OC)c3)cc2)c1N	–	–	–	–	?	·
CCOC(=O)C1CCCN(C(=O)Cn2ncc3c(C)n(Cc4ccccc4Cl)c(C)c3c2=O)C1 (stereo not given)	–	–	–	–	–	·
Cc1ccc(-n2nnc3c(sc4nc(C)c(C)cc43)c2=O)cc1Cl	–	–	–	–	–	·
SMILES	GLS inhibitor	JMJD2A Tudor inh	HP1b binding inh	BAZ2B block	G9a block	L3MBTL1 inh
COc1cc(/C=C(/C#N)c2nc3ccccc3[nH]2)ccc1OCC(=O)Nc1ccccc1C	–	–	–	–	–[12.7 µM]	–
COC(=O)CCNC(=O)Cc1c(C)n(C(=O)c2ccc(Cl)cc2)c2ccc(OC)cc12	–	–	–	–	50µM	·
COc1ccc(-c2cc3nc(-c4ccc(Br)cc4)cc(C(F)(F)F)n3n2)cc1	–	–	–	–	–	·
CCOc1ccc(C2C(C(=O)c3ccc(C)o3)=C(O)C(=O)N2c2nc(C)c(C(=O)OC)s2)cc1 (stereo not given)	–	?	–	–	10µM	·
CCSc1nc2sc3c(c2c(=O)n1-c1ccccc1)CCN(C)C3	–	–	–	–	79µM	–
CC1=CC(c2ccccc2)NC(=S)N1 (stereo not given)	–	–	–	–	–	–
CC1=C(C(=O)OCCBr)C(c2cccc3ccccc23)NC(=O)N1 (stereo not given)	–	–	–	–	79µM	·
Cc1ccc(-n2nc(C)c(C(=O)NCCCN3CCN(c4ccc(F)cc4)CC3)c2-n2cccc2)cc1	–	45µM	–	40µM	?	·
COc1cccc(CN2CCc3ccc(NC(=O)CCc4ccc(C)cc4)cc3C2)c1O	–	–	–	?	40µM	·

Assay outcomes from PubChem.
